Assay [1] concerns CRL-7250. The experiment in a line: Cytotoxic Profiling of Annotated Libraries Using Quantitative High-Throughput Screening (AID 1296008). For max response: % is set by controls: 0 for no effect and ±100 for the full control effect. Note: potency is the fitted concentration of half-maximal effect. Particulars: Five cell lines viability, CellTiter-Glo ATP luminescence, 48-72 h; max response: hits give low values. Put shortly: (§1)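 Cells exposed to compounds for 48 or 72 hr at 37 degrees Celsius. Viability read as ATP-coupled luminescence with CellTiter-Glo after 10 min at room temperature.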
In general terms: In ATP-based viability assays light output follows the ATP content of the culture.

In assay [2] the test system is HEK293. Described as above. Conditions: Five cell lines viability, CellTiter-Glo ATP luminescence, 48-72 h; max response: hits give low values. In outline: as §1
Assay [3] deals with HaCat. Described as above. Particulars: Five cell lines viability, CellTiter-Glo ATP luminescence, 48-72 h; max response: hits give low values. Put shortly:
as §1

In assay [4] the test system is KB-3-1. The assay is described as above. Conditions: Five cell lines viability, CellTiter-Glo ATP luminescence, 48-72 h; max response: hits give low values. Put shortly: as §1
Assay [5] has as its system NIH3T3. The description is as above. Particulars: Five cell lines viability, CellTiter-Glo ATP luminescence, 48-72 h; max response: hits give low values. Put shortly: as §1
Assay [6] has as its system NIH3T3. The experiment in a line: qHTS assay to identify novel small-molecules to repurpose for Merkel cell carcinoma treatment (AID 1296009). Conditions: MCC and control cell lines, CellTiter-Glo viability, 72 h; at 44.8 µM (top of the series) unless noted. In outline:
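Cells were incubated with compound for 72 hr at 37 degree celsius before CellTiter-Glo addition. Luminescence was normalized with no-cell wells as full cytotoxicity and DMSO as baseline.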
(In qHTS, concentration-response curves come from the screen itself.)

Inconclusive results are not listed. Unmarked numbers belong to inactive results. Calls of active or inactive are those of the source. Calls come from the whole dose curve; as a rule, active = well fitted inhibition curve with a large enough effect; inconclusive = small, poorly fitted or top-dose-only effect; inactive = flat fitted curve, though single readings scatter.
Note: nearly all actives have a fitted effect of over 60% in size.

Take `FC(F)(F)Oc1ccc(-c2ccc3nnc(C(F)(F)F)n3c2)cc1`: the max response is -1.14% in assay [1], -7.41% in assay [2] and -4.75% in assay [3]. Moreover, the call in assay [4], in assay [5] and in assay [6] was inactive.

Consider `C=C(C(=O)O)C1CC(O)C2(C)CCCC(C)(O)C2C1` (stereo unspecified), for which the call in assay [1], in assay [5] and in assay [6] was inactive. In addition, the max response in assay [2] was -8.07%; in assay [3] it was -11.8%; in assay [4] it was 0.961%.

For the compound `COC(=O)[C@]1(C)CCC[C@@]2(C)[C@@H]3CC[C@@H]4C[C@@]3(CC[C@@H]21)C[C@H]4C(=O)O`, the max response in assay [1] was -6.63%; in assay [2], 0.134%; in assay [3] it was 0.436%; in assay [4], 9.78%. The result in assay [5] and in assay [6] was inactive.

In the case of `CC(=O)O[C@@]1(C)[C@@H]2CC(=C(C)C)C(=O)C[C@@]2(C)CC[C@H]1OC(=O)C1(C)OC1C` (stereo partly specified), the max response in assay [1] is 1.92%; in assay [2], -20.6%; in assay [3], 0.799%; in assay [4] it was 0.573%. Further, the compound was called inactive in assay [5] and in assay [6].

Consider `CC(C)C(O)(CO)CCO[C@@H]1O[C@H](CO[C@H]2OC[C@](O)(CO)[C@H]2O)[C@@H](O)[C@H](O)[C@H]1O` (stereo partly specified), for which the max response is 2.62% in assay [1], -11.4% in assay [2], -9.77% in assay [3] and 4.64% in assay [4]. Moreover, the call in assay [5] was inactive. Besides, the outcome in assay [6] was “inactive [at 17.4 µM]”.

Take `Oc1ccc(CC2NCCc3cc(O)c(O)cc32)cc1` (stereo unspecified): the max response in assay [1] was 4.94%; in assay [2] it was -11.9%; in assay [3], 1.1%; in assay [4], 1.59%. The call in assay [5] and in assay [6] was inactive.

For the compound `CC1(C)CC[C@]2(C(=O)O)CC[C@]3(C)C(=CCC4[C@@]5(C)C[C@@H](O)[C@H](O)[C@](C)(CO)C5CC[C@]43C)[C@@H]2[C@@H]1O` (stereo partly specified), the compound was classed as inactive in assay [1] and in assay [5]. In addition, in assay [2], the Potency is 7.96 µM (active). Moreover, the max response in assay [3] is 1.54%; in assay [4], -5.13%. Also, in assay [6], the outcome is “inactive [at 17.4 µM]”.

Consider `Cc1nc2cc(-c3cc(F)cc(C#N)c3)ccc2s1`, for which the max response in assay [1] is -5.31%; in assay [2], -12.9%; in assay [3], -10.9%; in assay [4] it was 0.518%. Besides, the call in assay [5] and in assay [6] was inactive.

For `CC(C)(C)NS(=O)(=O)c1ccc(-c2ccc3[nH]nc(N)c3c2)cc1`, the max response in assay [1] was -6.71%; in assay [2] it was -2.12%; in assay [3], -19%; in assay [4], 8.07%. The compound was classed as inactive in assay [5] and in assay [6].

As for `O=C(Nc1cc(-c2ccccc2)nn1-c1ccccc1)c1ccc([N+](=O)[O-])cc1`, the max response in assay [1] is -6.57%; in assay [2] it was -12.1%; in assay [3] it was 1.9%; in assay [4], -7.82%. The call in assay [5] and in assay [6] was inactive.

As for `Cc1nnc(-c2sc(NC(=O)[C@H](C(C)C)n3c(=O)[nH]c4ccccc4c3=O)nc2C)o1`, the max response is -59.8% in assay [1], -6.7% in assay [2], -23.8% in assay [3] and 8.7% in assay [4]. Further, the outcome in assay [5] and in assay [6] was inactive.

Consider `C/C=C(\C)C(=O)OC[C@H]1O[C@@H](O[C@H]2[C@@H](O[C@H]3O[C@H](COC(=O)/C(C)=C/C)[C@@H](O)[C@H](O)[C@H]3O[C@@H]3O[C@H](COC(=O)/C(C)=C/C)[C@@H](O)[C@H](OC(=O)/C(C)=C/C)[C@H]3O)O[C@H](COC(=O)/C(C)=C/C)[C@@H](O)[C@@H]2O)[C@H](O)[C@@H](O)[C@@H]1O`, for which the max response in assay [1] is -1.79%; in assay [2], -2.95%; in assay [3], -1.65%; in assay [4] it was 7.25%. Further, in assay [5], the outcome was inactive. For the same compound, in assay [6], the outcome was “inactive [at 9.27 µM]”.

`C=C(C)[C@@H]1CC[C@]2(CO)CC[C@]3(C)[C@H](CC[C@@H]4[C@@]5(C)CC[C@H](O)C(C)(C)[C@@H]5CC[C@]43C)[C@@H]12`: the max response in assay [1] is 1.98%; in assay [2], 3.79%; in assay [3] it was 2.42%. The compound was called inactive in assay [4] and in assay [5]. In addition, the outcome in assay [6] is “inactive [at 17.4 µM]”.

In the case of `COc1cn(-c2ccc(-n3cccn3)cc2F)nc(-c2ccnn2-c2ccccc2)c1=O`, the max response in assay [1] is 1.34%; in assay [2], -9.47%; in assay [3], -2.34%; in assay [4] it was 7.34%. In addition, the outcome in assay [5] and in assay [6] was inactive.

As to `CC1=CC23[C@H](C=C(C(=O)O)[C@@H]2COC(=O)[C@]3(O)CO)[C@@H]1C` (stereo partly specified), the max response was -1.44% in assay [1], 2.57% in assay [2], -3.69% in assay [3] and 5.88% in assay [4]. For the same compound, the result in assay [5] and in assay [6] was inactive.

For `COc1cc2c(cc1OC)N1C(=O)C[C@@]34C=CC[N@+]5([O-])CC[C@H]2[C@H](CC3)[C@@]145`, the max response in assay [1] is -5.36%; in assay [2], -9.63%; in assay [3], -4.24%; in assay [4] it was 1.95%. Also, the call in assay [5] and in assay [6] was inactive.

The values above are taken from PubChem BioAssay (NCATS).
